Reference: PubChem BioAssay (NCATS)
Inconclusive results are not listed. Activity calls are given as the source filed them. Calls come from the whole dose curve; as a rule, active = well fitted curve in the direction sought with a large enough effect; inconclusive = small, poorly fitted or top-dose-only effect, or another doubt; inactive = no such curve, though single readings can be large; an effect the other way counts as inactive or inconclusive.

How the values were obtained:
[1] = molecular target: DNA repair nuclease/redox regulator APEX1 (Homo sapiens) (UniProt P27695); experiment: qHTS Validation Assay for Inhibitors of the Human Apurinic/apyrimidinic Endonuclease 1 (APE1) (AID 1705;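 note: TAMRA fluorescence gain over two minutes as APE1 cuts a quenched THF abasic duplex; series mostly up to about 57 µM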)
DNA repair nuclease/redox regulator APEX1 (Homo sapiens), sequence (P27695 whole entry, looked up): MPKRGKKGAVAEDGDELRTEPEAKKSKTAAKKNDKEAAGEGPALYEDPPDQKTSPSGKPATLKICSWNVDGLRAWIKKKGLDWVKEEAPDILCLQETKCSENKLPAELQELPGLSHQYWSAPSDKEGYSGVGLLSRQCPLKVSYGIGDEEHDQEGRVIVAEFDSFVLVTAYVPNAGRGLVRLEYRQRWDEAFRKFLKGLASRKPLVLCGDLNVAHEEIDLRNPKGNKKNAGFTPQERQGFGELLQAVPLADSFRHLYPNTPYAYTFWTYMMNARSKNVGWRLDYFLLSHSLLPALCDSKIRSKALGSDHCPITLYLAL
Outline: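 Activity read as rising fluorescence (598 nm emission, 525 nm excitation) from incision of a TAMRA/BHQ-2 duplex carrying a THF abasic site (50 nM). Compound and enzyme sat 15 min at RT before substrate start; signal change between first and third 60-s reads.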

[2] = Counterscreen for APE1 Inhibitors: Fluorescent Dye Displacement Validation Assay (AID 1707)
Outline: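 Loss of Thiazole Orange fluorescence marks promiscuous DNA binders. The dye (250 nM) is mixed with 50 nM abasic-site dsDNA in pH7.5 Tris buffer containing MgCl2, then compounds are added and emission is read once.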

[3] = molecular target: Endonuclease 4 (Escherichia coli (strain K12)) (UniProt P0A6C1); experiment: Counterscreen for APE1 Inhibitors: qHTS Validation Assay for Inhibitors of Endonuclease IV (AID 1708)
Outline: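 Read-out: fluorescence rise (ex 525/em 598 nm) from incision of a TAMRA/BHQ-2 double-stranded THF abasic-site substrate (50 nM), measured kinetically; third-minus-first read difference gave reaction progress. Enzyme 2 nM.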

[4] = qHTS for differential inhibitors of proliferation of Plasmodium falciparum line 7G8 (AID 1815);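 note: parasite growth measured after three days of incubation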
[5] = qHTS for differential inhibitors of proliferation of Plasmodium falciparum line GB4 (AID 1816);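 note: parasite growth measured after 72 h incubation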
[6] = qHTS for differential inhibitors of proliferation of Plasmodium falciparum line 3D7 (AID 1876);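 note: parasite growth measured after three days of culture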
[7] = qHTS for differential inhibitors of proliferation of Plasmodium falciparum line D10 (AID 1877);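 note: parasites grown with compound for 72 h before DNA staining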
[8] = qHTS for differential inhibitors of proliferation of Plasmodium falciparum line Dd2 (AID 1882);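 note: series mostly up to about 29 µM; compound exposure of 72 h on infected erythrocytes; nearly all actives have a fitted effect of over 65% in size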
Outline: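 RBC culture, 0.3% parasitemia / 2.5% Hct final; cpd added by pin tool in DMSO; 72 h, 37 C, 5% CO2; lysis buffer + SYBR Green I, o/n RT dark; FI 485/535; norm. to artemisinin 0.29 uM and DMSO.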

[9] = qHTS for differential inhibitors of proliferation of Plasmodium falciparum line W2 (AID 1883);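 note: parasites grown with compound for 72 h before lysis and staining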
[10] = qHTS for differential inhibitors of proliferation of Plasmodium falciparum line HB3 (AID 1886);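 note: parasites grown with compound for 72 h before SYBR Green readout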

Measured: outcome

CN1C(C)(C)CCCC1(C)C
inactive: [1] | [2] | [3] | [4] | [5] | [6] | [7] | [8] | [9] | [10]
